Data on 15 compounds can be found in PubChem BioAssay (NCATS).

Values joined by “and” are separate entries in the source; they are usually repeats but may differ in a detail not shown here. Identical values can stand only once. Results filed as inconclusive are left out. Entries that show only a call come without a potency. Some compounds were tested as several samples or in several runs, with calls that do not always agree. Active and inactive are the calls of the source. Unless noted, calls come from the whole dose curve.

Retinoic acid receptor RXR-alpha (Homo sapiens), sequence (P19793 whole entry, looked up): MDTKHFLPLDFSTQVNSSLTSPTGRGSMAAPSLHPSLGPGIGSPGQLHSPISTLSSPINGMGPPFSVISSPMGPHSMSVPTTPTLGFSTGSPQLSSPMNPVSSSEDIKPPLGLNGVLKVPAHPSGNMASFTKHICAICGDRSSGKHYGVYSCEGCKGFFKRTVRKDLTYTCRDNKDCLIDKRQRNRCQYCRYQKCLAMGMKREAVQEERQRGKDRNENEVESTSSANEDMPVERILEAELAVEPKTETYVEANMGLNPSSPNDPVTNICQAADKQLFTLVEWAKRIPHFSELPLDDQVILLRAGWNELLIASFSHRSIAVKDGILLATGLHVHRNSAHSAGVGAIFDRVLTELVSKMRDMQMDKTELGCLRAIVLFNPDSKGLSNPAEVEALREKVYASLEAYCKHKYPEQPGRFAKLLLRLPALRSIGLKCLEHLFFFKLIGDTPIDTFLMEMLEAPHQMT
Thyroid hormone receptor beta (Homo sapiens), sequence (P10828 whole entry, looked up): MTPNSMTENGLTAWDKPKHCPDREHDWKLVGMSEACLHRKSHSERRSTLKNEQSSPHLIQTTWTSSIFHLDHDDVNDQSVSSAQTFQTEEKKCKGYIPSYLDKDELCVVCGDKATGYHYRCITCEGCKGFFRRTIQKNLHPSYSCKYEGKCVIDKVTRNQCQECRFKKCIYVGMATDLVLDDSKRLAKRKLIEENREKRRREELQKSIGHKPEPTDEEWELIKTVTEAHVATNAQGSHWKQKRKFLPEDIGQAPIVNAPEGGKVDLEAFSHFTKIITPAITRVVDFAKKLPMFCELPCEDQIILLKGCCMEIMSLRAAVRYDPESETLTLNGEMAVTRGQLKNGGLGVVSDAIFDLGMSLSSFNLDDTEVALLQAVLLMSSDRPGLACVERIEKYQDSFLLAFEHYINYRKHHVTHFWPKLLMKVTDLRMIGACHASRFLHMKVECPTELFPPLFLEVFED
Peroxisome proliferator-activated receptor gamma (Homo sapiens), sequence (P37231 whole entry, looked up): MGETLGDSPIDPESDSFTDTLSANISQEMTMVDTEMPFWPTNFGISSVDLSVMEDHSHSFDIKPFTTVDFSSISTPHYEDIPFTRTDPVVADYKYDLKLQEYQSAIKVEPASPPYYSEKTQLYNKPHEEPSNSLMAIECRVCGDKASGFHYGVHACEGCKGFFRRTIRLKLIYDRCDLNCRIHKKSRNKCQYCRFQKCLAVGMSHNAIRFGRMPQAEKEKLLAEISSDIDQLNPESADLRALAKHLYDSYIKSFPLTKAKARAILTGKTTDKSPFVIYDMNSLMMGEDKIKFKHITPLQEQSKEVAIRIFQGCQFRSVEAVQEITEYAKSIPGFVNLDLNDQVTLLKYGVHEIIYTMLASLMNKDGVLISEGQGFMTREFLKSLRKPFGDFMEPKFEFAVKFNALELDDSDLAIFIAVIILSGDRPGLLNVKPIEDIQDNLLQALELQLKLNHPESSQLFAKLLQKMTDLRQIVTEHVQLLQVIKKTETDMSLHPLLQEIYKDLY

The first assay addresses Peroxisome proliferator-activated receptor gamma (Homo sapiens) (UniProt P37231). Nature of the assay: qHTS assay for small molecule antagonists of peroxisome proliferator-activated receptor gamma signaling (AID 588537; active = well fitted inhibition curve with a large enough effect in the signal ratio, with a control signal flat, not every such curve was filed as active; the % refers to the signal ratio; note: potency is the fitted concentration of half-maximal effect). The following applies: HEK293 PPARg-UAS-bla, beta-lactamase ratio, antagonist mode; series mostly up to 76.8 µM. An outline of the steps: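 Fluorescence at 460 and 530 nm (405 nm excitation) reported beta-lactamase cleavage of CCF4 after 2 h room-temperature loading. HEK293 reporter cells in 1% charcoal/dextran-treated FBS had received compound and rosiglitazone for 16 h.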
`CCNc1nc(Cl)nc(NC(C)C)n1`: the Potency entry is “inactive”.

In the case of `ClC(Cl)=C(c1ccc(Cl)cc1)c1ccc(Cl)cc1`, the Potency result is “inactive”.

As to `ClC1=C(Cl)C2(Cl)C3C4C=CC(C4)C3C1(Cl)C2(Cl)Cl` (configuration not stated), the Potency result is “inactive”.

Consider `COC(=O)NC(=S)Nc1ccccc1NC(=S)NC(=O)OC`, for which the Potency entry is “inactive”.

Consider `COP(=S)(OC)Oc1ccc([N+](=O)[O-])cc1`, for which the Potency entry was “inactive”.

As to `C=CCc1ccc(OC)cc1`, the Potency entry was “inactive”.

For the compound `ClC1=C(Cl)C2(Cl)C3C(Cl)C=CC3C1(Cl)C2(Cl)Cl` (configuration not stated), the Potency entry is “inactive”.

As for `CNC(=O)O/N=C/C(C)(C)SC`, the Potency entry was “inactive and 39.8 µM (active)”.

With `c1ccc(N=Nc2ccccc2)cc1`, the Potency result is “inactive”.

The target in a further assay is Vitamin D3 receptor (Homo sapiens) (UniProt P11473). Nature of the assay: qHTS assay for small molecule antagonists of vitamin D receptor signaling (AID 588541).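 Note: receptor activated by calcitriol during compound treatment.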 The settings on record: HEK293T VDR-UAS-bla, beta-lactamase ratio, antagonist mode; series mostly up to 76.7 µM. In short, it runs like this: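 VDR-UAS-bla HEK293T cells in 2% charcoal-stripped FBS were stimulated with 1-alpha,25-dihydroxyvitamin D3 (3 nM final) plus compound for 16 h at 37 C. The beta-lactamase CCF4 readout was normalized to 50 nM agonist and DMSO, and Hill fits gave IC50.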
Vitamin D3 receptor (Homo sapiens), sequence (P11473 whole entry, looked up): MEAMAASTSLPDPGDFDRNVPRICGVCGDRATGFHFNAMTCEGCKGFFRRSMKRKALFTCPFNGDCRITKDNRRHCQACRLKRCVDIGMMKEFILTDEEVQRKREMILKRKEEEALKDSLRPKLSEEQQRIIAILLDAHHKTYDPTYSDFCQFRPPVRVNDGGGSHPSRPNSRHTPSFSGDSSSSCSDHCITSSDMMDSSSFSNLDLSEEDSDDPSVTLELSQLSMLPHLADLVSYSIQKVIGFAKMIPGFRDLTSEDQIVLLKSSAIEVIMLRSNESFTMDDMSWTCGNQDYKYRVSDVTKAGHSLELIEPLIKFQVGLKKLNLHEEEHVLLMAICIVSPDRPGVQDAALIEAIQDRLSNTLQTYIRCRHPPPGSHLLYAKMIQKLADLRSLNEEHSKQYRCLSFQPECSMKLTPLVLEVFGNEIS
Regarding `CCNc1nc(Cl)nc(NC(C)C)n1`, the outcome was inactive.

As for `ClC1=C(Cl)C2(Cl)C3C4CC(C5OC45)C3C1(Cl)C2(Cl)Cl` (configuration not stated), the result was inactive.

With `ClC(Cl)=C(c1ccc(Cl)cc1)c1ccc(Cl)cc1`, the result was inactive.

Regarding `ClC1=C(Cl)C2(Cl)C3C4C=CC(C4)C3C1(Cl)C2(Cl)Cl` (configuration not stated), the outcome was inactive.

As for `O=C(O)COc1ccc(Cl)cc1Cl`, the outcome was inactive.

With `COC(=O)NC(=S)Nc1ccccc1NC(=S)NC(=O)OC`, the outcome was inactive.

With `C/C=C/c1ccc2c(c1)OCO2`, the result was inactive.

As for `COP(=S)(OC)Oc1ccc([N+](=O)[O-])cc1`, the result was inactive.

As for `O=S1OCC2C(CO1)C1(Cl)C(Cl)=C(Cl)C2(Cl)C1(Cl)Cl` (configuration not stated), the outcome was inactive.

Consider `c1ccc(N=Nc2ccccc2)cc1`, for which the outcome was inactive.

Another assay shares this target. Put plainly: qHTS assay for small molecule agonists of vitamin D receptor signaling (AID 588543). The settings on record: HEK293T VDR-UAS-bla, beta-lactamase ratio, 16 h; series mostly up to 76.8 µM. An outline of the steps:
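β-lactamase reporter, VDR-UAS-bla HEK293T, agonist mode. Cells plated 5 h at 37 °C, compound titration 16 h at 37 °C, CCF4 dye 2 h RT, ratio 460/530 nm. Hill fit → EC50, efficacy vs 50 nM 1α,25-(OH)2D3.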
On the technique in general: Quantitative high-throughput screening tests each substance at several concentrations.
On to `CCNc1nc(Cl)nc(NC(C)C)n1`, for which the result was inactive.

With `ClC1=C(Cl)C2(Cl)C3C4CC(C5OC45)C3C1(Cl)C2(Cl)Cl` (configuration not stated), the result was inactive.

As to `CCOCN(C(=O)CCl)c1c(C)cccc1CC`, the outcome was inactive.

Take `ClC(Cl)=C(c1ccc(Cl)cc1)c1ccc(Cl)cc1`: the result was inactive.

As to `ClC1=C(Cl)C2(Cl)C3C4C=CC(C4)C3C1(Cl)C2(Cl)Cl` (configuration not stated), the outcome was inactive.

For the compound `O=C(O)COc1ccc(Cl)cc1Cl`, the result was inactive.

Take `COC(=O)NC(=S)Nc1ccccc1NC(=S)NC(=O)OC`: the outcome was inactive.

Consider `C/C=C/c1ccc2c(c1)OCO2`, for which the outcome was inactive.

Consider `COP(=S)(OC)Oc1ccc([N+](=O)[O-])cc1`, for which the outcome was inactive.

As to `c1ccc(N=Nc2ccccc2)cc1`, the outcome was inactive.

In the case of `CCc1cccc(CC)c1N(COC)C(=O)CCl`, the result was inactive.

Tested on in a further assay: not listed separately
Nature of the assay: qHTS assay for small molecule agonists of retinoid X receptor alpha signaling (AID 588544). The following applies: HEK293T RXRa-UAS-bla, beta-lactamase reporter, 18 h; 530 nm emission.
Consider `CCNc1nc(Cl)nc(NC(C)C)n1`, for which the max response was 15.9% and 26.8%.

Take `ClC(Cl)=C(c1ccc(Cl)cc1)c1ccc(Cl)cc1`: the max response came out at 8.46%.

For `O=C(O)COc1ccc(Cl)cc1Cl`, the max response came out at 29.1%.

As for `COC(=O)NC(=S)Nc1ccccc1NC(=S)NC(=O)OC`, the max response is 18.1% and -8.17%.

As for `C/C=C/c1ccc2c(c1)OCO2`, the max response is -11.2%.

Consider `COP(=S)(OC)Oc1ccc([N+](=O)[O-])cc1`, for which the max response was -22.5% and 4.79%.

In the case of `O=S1OCC2C(CO1)C1(Cl)C(Cl)=C(Cl)C2(Cl)C1(Cl)Cl` (configuration not stated), the max response is -15.4%.

For `C=CCc1ccc(OC)cc1`, the max response is -5.04%.

Turning to `CNC(=O)O/N=C/C(C)(C)SC`, the max response is -12.4% and 19.1% and 1.84%.

In the case of `c1ccc(N=Nc2ccccc2)cc1`, the max response is 8.95% and -1.18%.

In the case of `CCc1cccc(CC)c1N(COC)C(=O)CCl`, the max response was found to be 19.2%.

A further assay has as its target Retinoic acid receptor RXR-alpha (Homo sapiens) (UniProt P19793). The assay is described as above. The settings on record: HEK293T RXRa-UAS-bla, beta-lactamase reporter, 18 h; series mostly up to 76.7 µM.
As for `CCNc1nc(Cl)nc(NC(C)C)n1`, the Potency entry was “inactive”.

As for `ClC(Cl)=C(c1ccc(Cl)cc1)c1ccc(Cl)cc1`, the Potency result is “inactive”.

Turning to `O=C(O)COc1ccc(Cl)cc1Cl`, the Potency entry was “inactive”.

Take `COC(=O)NC(=S)Nc1ccccc1NC(=S)NC(=O)OC`: the Potency result is “inactive”.

In the case of `C/C=C/c1ccc2c(c1)OCO2`, the Potency result was “inactive”.

With `COP(=S)(OC)Oc1ccc([N+](=O)[O-])cc1`, the Potency result was “inactive”.

In the case of `O=S1OCC2C(CO1)C1(Cl)C(Cl)=C(Cl)C2(Cl)C1(Cl)Cl` (configuration not stated), the Potency entry was “inactive”.

For `C=CCc1ccc(OC)cc1`, the Potency result was “inactive”.

For the compound `CNC(=O)O/N=C/C(C)(C)SC`, the Potency entry is “inactive”.

Take `c1ccc(N=Nc2ccccc2)cc1`: the Potency entry was “inactive”.

Take `CCc1cccc(CC)c1N(COC)C(=O)CCl`: the Potency result was “inactive”.

For the next assay, the target named is Thyroid hormone receptor beta (Homo sapiens) (UniProt P10828). Put plainly: qHTS assay for small molecule agonists of thyroid hormone receptor beta signaling (AID 588545). The settings on record: TR-UAS-bla GripTite HEK 293, beta-lactamase ratio, agonist mode, 18 h, percent of T3 response, DMSO as zero; series mostly up to 76.7 µM. An outline of the steps:
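Efficacy and EC50 values derive from Hill fits of qHTS titration data, normalized to 10 nM T3 and DMSO-only wells. HEK 293 reporter cells were stimulated for 18 hrs at 37 C, with beta-lactamase activity measured by CCF4 fluorescence.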
For the compound `CCNc1nc(Cl)nc(NC(C)C)n1`, the result was inactive.

With `ClC1=C(Cl)C2(Cl)C3C4CC(C5OC45)C3C1(Cl)C2(Cl)Cl` (configuration not stated), the outcome was inactive.

In the case of `CCOCN(C(=O)CCl)c1c(C)cccc1CC`, the result was inactive.

Take `ClC(Cl)=C(c1ccc(Cl)cc1)c1ccc(Cl)cc1`: the outcome was inactive.

Regarding `ClC1=C(Cl)C2(Cl)C3C4C=CC(C4)C3C1(Cl)C2(Cl)Cl` (configuration not stated), the result was inactive.

Take `COC(=O)NC(=S)Nc1ccccc1NC(=S)NC(=O)OC`: the outcome was inactive.

For `C/C=C/c1ccc2c(c1)OCO2`, the outcome was inactive.

Take `COP(=S)(OC)Oc1ccc([N+](=O)[O-])cc1`: the outcome was inactive.

For `O=S1OCC2C(CO1)C1(Cl)C(Cl)=C(Cl)C2(Cl)C1(Cl)Cl` (configuration not stated), the result was inactive.

As to `ClC1=C(Cl)C2(Cl)C3C(Cl)C=CC3C1(Cl)C2(Cl)Cl` (configuration not stated), the outcome was inactive.

Regarding `CNC(=O)O/N=C/C(C)(C)SC`, the outcome was inactive.

Turning to `c1ccc(N=Nc2ccccc2)cc1`, the result was inactive.

Turning to `CCc1cccc(CC)c1N(COC)C(=O)CCl`, the result was inactive.

Tested on in another assay: not listed separately
Nature of the assay: qHTS assay for small molecule antagonists of retinoid X receptor alpha signaling (AID 588546).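 Note: cells stimulated with 9-cis-retinoic acid as agonist.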 The following applies: HEK293T RXRa-UAS-bla, beta-lactamase ratio, antagonist mode; measured here: W530 green channel, cytotoxicity proxy. In short, it runs like this: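 Beta-lactamase reporter inhibition, read as CCF4 fluorescence ratio (ex 405, em 460/530 nm) after 2 h at RT. HEK293T UAS-bla cells, 2500/well, were stimulated with 9-cis-RA at 500 or 100 nM final alongside test compound for 18 h at 37 C.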
With `CCNc1nc(Cl)nc(NC(C)C)n1`, the max response was 3.95% and -7.9%.

In the case of `ClC(Cl)=C(c1ccc(Cl)cc1)c1ccc(Cl)cc1`, the max response is -0.142% and -15.3%.

As to `ClC1=C(Cl)C2(Cl)C3C4C=CC(C4)C3C1(Cl)C2(Cl)Cl` (configuration not stated), the max response was -0.359%.

For `COC(=O)NC(=S)Nc1ccccc1NC(=S)NC(=O)OC`, the max response is 3.84% and -2.84%.

For the compound `C/C=C/c1ccc2c(c1)OCO2`, the max response was -8.06%.

Consider `COP(=S)(OC)Oc1ccc([N+](=O)[O-])cc1`, for which the max response is -15.3% and -6.14%.

Consider `O=S1OCC2C(CO1)C1(Cl)C(Cl)=C(Cl)C2(Cl)C1(Cl)Cl` (configuration not stated), for which the max response was determined as 1.46%.

On to `C=CCc1ccc(OC)cc1`, for which the max response was -1.65%.

As for `ClC1=C(Cl)C2(Cl)C3C(Cl)C=CC3C1(Cl)C2(Cl)Cl` (configuration not stated), the max response was -16.9%.

On to `CNC(=O)O/N=C/C(C)(C)SC`, for which the max response is -9.38% and -5.02% and 4.99%.

In the case of `c1ccc(N=Nc2ccccc2)cc1`, the max response is -17.4% and -6.96%.

On to `CCc1cccc(CC)c1N(COC)C(=O)CCl`, for which the max response is 18.2%.
